Results published in PMC7862700, “An all-to-all approach to the identification of sequence-specific readers for epigenetic DNA modifications on cytosine”.

The sequences below were run against T1, ERF (Homo sapiens, UniProt P50548 1-548) (assay: DAPPL (digital affinity profiling via proximity ligation, sequencing); 10 mM Tris-HCl pH 7.5, 50 mM NaCl, 1 mM DTT, 4% glycerol, room temperature, 30 min; GST-TFs on glutathione beads, 16-mer random dsDNA library, 0.1% formaldehyde crosslink after washing; high values mean tight binding). Settings: protein: recombinant; tags: N-terminal GST; dsDNA, one strand shown.
T1 sequence: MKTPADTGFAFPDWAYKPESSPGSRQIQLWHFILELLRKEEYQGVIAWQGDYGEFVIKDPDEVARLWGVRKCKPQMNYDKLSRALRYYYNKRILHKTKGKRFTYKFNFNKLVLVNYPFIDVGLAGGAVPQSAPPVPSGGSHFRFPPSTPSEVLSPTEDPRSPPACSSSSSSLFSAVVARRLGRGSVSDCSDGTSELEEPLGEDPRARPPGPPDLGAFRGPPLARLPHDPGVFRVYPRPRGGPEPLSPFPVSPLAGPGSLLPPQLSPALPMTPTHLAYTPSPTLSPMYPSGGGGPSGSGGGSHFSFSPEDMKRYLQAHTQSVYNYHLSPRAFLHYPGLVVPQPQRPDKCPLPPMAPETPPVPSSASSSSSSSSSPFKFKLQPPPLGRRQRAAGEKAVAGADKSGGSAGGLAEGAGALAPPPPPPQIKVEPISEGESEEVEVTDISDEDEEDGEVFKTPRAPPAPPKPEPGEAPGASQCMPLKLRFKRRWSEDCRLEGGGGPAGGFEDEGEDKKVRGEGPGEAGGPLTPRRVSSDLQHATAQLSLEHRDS
Method in brief: (§1)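 Beads coated with glutathione captured GST-fused human transcription factors that had been expressed in yeast, and the factors were then given DNA barcodes and pooled with a tag-only sample. The pools were incubated with 200 nmole of a random double-stranded 16-mer DNA library in Tris/NaCl/DTT/glycerol buffer for 30 min at room temperature, washed, crosslinked with 0.1% formaldehyde and proximity-ligated with BsaI/T4 ligase at 37 °C for 1 h. PCR amplification and Illumina NextSeq500 sequencing came last. Binding signal is each hexamer's read frequency for a factor divided by its frequency for the tag-only sample.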

Row | Sequence | binding signal
1 | TATGGT | 1.18 fold enrichment (6-mer frequency, TF over GST control)
2 | TTGACC | 1.45 fold enrichment (6-mer frequency, TF over GST control)
3 | ATGTCC | 1.36 fold enrichment (6-mer frequency, TF over GST control)
4 | AACTTC | 2.22 fold enrichment (6-mer frequency, TF over GST control)
5 | CTAAGC | 1.14 fold enrichment (6-mer frequency, TF over GST control)
6 | ACAACT | 1.4 fold enrichment (6-mer frequency, TF over GST control)
7 | CGACTA | 1.31 fold enrichment (6-mer frequency, TF over GST control)
8 | GACCTG | 1.13 fold enrichment (6-mer frequency, TF over GST control)
9 | GGTACT | 1.38 fold enrichment (6-mer frequency, TF over GST control)
10 | GGGCTT | 1.19 fold enrichment (6-mer frequency, TF over GST control)
11 | ACTGGC | 1.18 fold enrichment (6-mer frequency, TF over GST control)
12 | TCTCAA | 1.22 fold enrichment (6-mer frequency, TF over GST control)
13 | AAAAGA | 1.24 fold enrichment (6-mer frequency, TF over GST control)
14 | CATCCG | 1.86 fold enrichment (6-mer frequency, TF over GST control)
15 | AAGCGC | 1.1 fold enrichment (6-mer frequency, TF over GST control)
16 | AGGAAA | 1.34 fold enrichment (6-mer frequency, TF over GST control)
17 | TGCACG | 1.11 fold enrichment (6-mer frequency, TF over GST control)
18 | GTCTTA | 1.12 fold enrichment (6-mer frequency, TF over GST control)
19 | AAACGG | 1.17 fold enrichment (6-mer frequency, TF over GST control)
20 | CGCTCC | 1.31 fold enrichment (6-mer frequency, TF over GST control)

Row | Sequence | binding signal
21 | CCTTTG | 1.24 fold enrichment (6-mer frequency, TF over GST control)
22 | GTGTTT | 1.12 fold enrichment (6-mer frequency, TF over GST control)
23 | GCCTCA | 1.35 fold enrichment (6-mer frequency, TF over GST control)
24 | TTGCAA | 1.15 fold enrichment (6-mer frequency, TF over GST control)
25 | TGCGAA | 1.07 fold enrichment (6-mer frequency, TF over GST control)
26 | GAAATT | 1.36 fold enrichment (6-mer frequency, TF over GST control)
27 | TAAACA | 1.31 fold enrichment (6-mer frequency, TF over GST control)
28 | GTACAC | 1.15 fold enrichment (6-mer frequency, TF over GST control)
29 | TACATT | 1.34 fold enrichment (6-mer frequency, TF over GST control)
30 | TGGTTC | 1.34 fold enrichment (6-mer frequency, TF over GST control)
31 | CAACAT | 1.23 fold enrichment (6-mer frequency, TF over GST control)
32 | AAGTCA | 1.2 fold enrichment (6-mer frequency, TF over GST control)
33 | TCTCCG | 1.38 fold enrichment (6-mer frequency, TF over GST control)
34 | CTGGGT | 1.07 fold enrichment (6-mer frequency, TF over GST control)
35 | TACAAA | 1.1 fold enrichment (6-mer frequency, TF over GST control)
36 | CAAGCA | 1.15 fold enrichment (6-mer frequency, TF over GST control)
37 | CTTTCT | 1.63 fold enrichment (6-mer frequency, TF over GST control)
38 | ATTAAC | 1.26 fold enrichment (6-mer frequency, TF over GST control)
39 | TTGCGC | 1.28 fold enrichment (6-mer frequency, TF over GST control)
40 | TGATGT | 1.16 fold enrichment (6-mer frequency, TF over GST control)

The sequences below were run against T2, ETV3L (Homo sapiens, UniProt Q6ZN32 1-361) in the same assay as above. Settings: protein: recombinant; tags: N-terminal GST; dsDNA, one strand shown.
T2 sequence: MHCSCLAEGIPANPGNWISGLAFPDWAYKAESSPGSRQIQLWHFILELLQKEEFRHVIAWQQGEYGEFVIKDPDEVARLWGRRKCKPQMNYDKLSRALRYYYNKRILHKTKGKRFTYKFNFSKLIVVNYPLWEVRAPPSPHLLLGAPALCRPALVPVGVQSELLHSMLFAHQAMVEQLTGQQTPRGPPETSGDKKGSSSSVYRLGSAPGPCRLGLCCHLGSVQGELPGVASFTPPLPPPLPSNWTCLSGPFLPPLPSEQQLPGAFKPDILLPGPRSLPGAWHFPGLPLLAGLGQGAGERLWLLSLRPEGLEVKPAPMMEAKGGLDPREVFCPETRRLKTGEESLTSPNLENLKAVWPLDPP
Method in brief: as §1

Row | Sequence | binding signal
41 | TATGGT | 1.24 fold enrichment (6-mer frequency, TF over GST control)
42 | TTGACC | 1.46 fold enrichment (6-mer frequency, TF over GST control)
43 | ATGTCC | 1.7 fold enrichment (6-mer frequency, TF over GST control)
44 | AACTTC | 2.51 fold enrichment (6-mer frequency, TF over GST control)
45 | CTAAGC | 1.09 fold enrichment (6-mer frequency, TF over GST control)
46 | ACAACT | 1.36 fold enrichment (6-mer frequency, TF over GST control)
47 | CGACTA | 1.52 fold enrichment (6-mer frequency, TF over GST control)
48 | GACCTG | 1.33 fold enrichment (6-mer frequency, TF over GST control)
49 | GGTACT | 1.3 fold enrichment (6-mer frequency, TF over GST control)
50 | GGGCTT | 1.2 fold enrichment (6-mer frequency, TF over GST control)
51 | ACTGGC | 1.18 fold enrichment (6-mer frequency, TF over GST control)
52 | TCTCAA | 1.28 fold enrichment (6-mer frequency, TF over GST control)
53 | AAAAGA | 1.1 fold enrichment (6-mer frequency, TF over GST control)
54 | CATCCG | 2.11 fold enrichment (6-mer frequency, TF over GST control)
55 | AAGCGC | 1.13 fold enrichment (6-mer frequency, TF over GST control)
56 | AGGAAA | 1.37 fold enrichment (6-mer frequency, TF over GST control)
57 | TGCACG | 1.1 fold enrichment (6-mer frequency, TF over GST control)
58 | GTCTTA | 1.21 fold enrichment (6-mer frequency, TF over GST control)
59 | AAACGG | 1.23 fold enrichment (6-mer frequency, TF over GST control)
60 | CGCTCC | 1.4 fold enrichment (6-mer frequency, TF over GST control)

Row | Sequence | binding signal
61 | CCTTTG | 1.32 fold enrichment (6-mer frequency, TF over GST control)
62 | GTGTTT | 1.18 fold enrichment (6-mer frequency, TF over GST control)
63 | GCCTCA | 1.31 fold enrichment (6-mer frequency, TF over GST control)
64 | TTGCAA | 1.19 fold enrichment (6-mer frequency, TF over GST control)
65 | TGCGAA | 1.1 fold enrichment (6-mer frequency, TF over GST control)
66 | GAAATT | 1.34 fold enrichment (6-mer frequency, TF over GST control)
67 | TAAACA | 1.25 fold enrichment (6-mer frequency, TF over GST control)
68 | GTACAC | 1.16 fold enrichment (6-mer frequency, TF over GST control)
69 | TACATT | 1.18 fold enrichment (6-mer frequency, TF over GST control)
70 | TGGTTC | 1.36 fold enrichment (6-mer frequency, TF over GST control)
71 | CAACAT | 1.2 fold enrichment (6-mer frequency, TF over GST control)
72 | AAGTCA | 1.19 fold enrichment (6-mer frequency, TF over GST control)
73 | TCTCCG | 1.43 fold enrichment (6-mer frequency, TF over GST control)
74 | CTGGGT | 1.18 fold enrichment (6-mer frequency, TF over GST control)
75 | TACAAA | 1.03 fold enrichment (6-mer frequency, TF over GST control)
76 | CAAGCA | 1.17 fold enrichment (6-mer frequency, TF over GST control)
77 | CTTTCT | 1.5 fold enrichment (6-mer frequency, TF over GST control)
78 | ATTAAC | 1.31 fold enrichment (6-mer frequency, TF over GST control)
79 | TTGCGC | 1.13 fold enrichment (6-mer frequency, TF over GST control)
80 | TGATGT | 1.21 fold enrichment (6-mer frequency, TF over GST control)

These sequences were tested against T3, ETS2 (Homo sapiens, UniProt P15036 1-469) in the same assay as above. Settings: protein: recombinant; tags: N-terminal GST; dsDNA, one strand shown.
T3 sequence: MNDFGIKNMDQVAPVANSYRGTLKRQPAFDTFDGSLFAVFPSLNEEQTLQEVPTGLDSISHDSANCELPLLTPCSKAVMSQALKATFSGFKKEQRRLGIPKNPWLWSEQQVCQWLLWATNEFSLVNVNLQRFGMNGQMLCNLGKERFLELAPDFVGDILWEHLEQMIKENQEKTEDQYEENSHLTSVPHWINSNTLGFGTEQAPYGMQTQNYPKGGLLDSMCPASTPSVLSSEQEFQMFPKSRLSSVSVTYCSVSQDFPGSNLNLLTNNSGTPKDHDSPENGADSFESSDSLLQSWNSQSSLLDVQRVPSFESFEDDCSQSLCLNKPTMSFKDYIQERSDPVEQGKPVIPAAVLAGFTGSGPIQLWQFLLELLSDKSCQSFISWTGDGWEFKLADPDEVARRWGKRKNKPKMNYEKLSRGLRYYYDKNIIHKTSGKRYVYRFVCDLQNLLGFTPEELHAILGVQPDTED
Method in brief: as §1

Row | Sequence | binding signal
81 | TATGGT | 1.33 fold enrichment (6-mer frequency, TF over GST control)
82 | TTGACC | 1.4 fold enrichment (6-mer frequency, TF over GST control)
83 | ATGTCC | 1.58 fold enrichment (6-mer frequency, TF over GST control)
84 | AACTTC | 2.63 fold enrichment (6-mer frequency, TF over GST control)
85 | CTAAGC | 1.15 fold enrichment (6-mer frequency, TF over GST control)
86 | ACAACT | 1.39 fold enrichment (6-mer frequency, TF over GST control)
87 | CGACTA | 1.38 fold enrichment (6-mer frequency, TF over GST control)
88 | GACCTG | 1.19 fold enrichment (6-mer frequency, TF over GST control)
89 | GGTACT | 1.31 fold enrichment (6-mer frequency, TF over GST control)
90 | GGGCTT | 1.22 fold enrichment (6-mer frequency, TF over GST control)
91 | ACTGGC | 1.11 fold enrichment (6-mer frequency, TF over GST control)
92 | TCTCAA | 1.25 fold enrichment (6-mer frequency, TF over GST control)
93 | AAAAGA | 1.22 fold enrichment (6-mer frequency, TF over GST control)
94 | CATCCG | 2.16 fold enrichment (6-mer frequency, TF over GST control)
95 | AAGCGC | 1.22 fold enrichment (6-mer frequency, TF over GST control)
96 | AGGAAA | 1.48 fold enrichment (6-mer frequency, TF over GST control)
97 | TGCACG | 1.15 fold enrichment (6-mer frequency, TF over GST control)
98 | GTCTTA | 1.16 fold enrichment (6-mer frequency, TF over GST control)
99 | AAACGG | 1.26 fold enrichment (6-mer frequency, TF over GST control)
100 | CGCTCC | 1.39 fold enrichment (6-mer frequency, TF over GST control)
